This note sets out measurements from the antibiotic and cytotoxicity screens of Wong et al. (2023).

Screen size: about 39,000 compounds; about 3,300 (8.5%) were called active. The sample holds actives, similar compounds and a random draw of the others, so the mix is not that of the screen.

The assay has as its system HepG2. The assay is described as follows: cytotoxicity call (relative viability < 0.9). To be noted: 10 µM.
On to `C[C@H]1CN([C@@H](C)CO)S(=O)(=O)c2ccc(C#CCN(C)C)cc2O[C@@H]1CN(C)Cc1ccc(F)cc1`, for which the cytotoxicity call is “inactive”. On to `O=C(Nc1nccs1)[C@H]1[C@H](CO)[C@H]2Cn3c(cccc3=O)[C@@H]1N2C(=O)C1CC1`, for which the cytotoxicity call was “inactive”. For the compound `CC(C)NC(=O)Nc1ccc2c(c1)CC(=O)N([C@H](C)CO)C[C@H](C)[C@@H](CN(C)Cc1ccc(Oc3ccccc3)cc1)O2`, the cytotoxicity call was “inactive”.

For `C[C@H](CO)N1C[C@H](C)[C@H](CN(C)CC2CCCCC2)Oc2ccc(NC(=O)Nc3ccc(F)cc3)cc2CC1=O`, the cytotoxicity call was “active”. `COc1ccc(S(=O)(=O)N2C[C@@H](O)COC[C@H]3O[C@H](CC(=O)NCc4ccc(Cl)c(Cl)c4)CC[C@@H]32)cc1`: the cytotoxicity call is “inactive”.

For `CO[C@H](CN(C)S(=O)(=O)c1cn(C)cn1)[C@@H](C)CN(C(=O)Nc1ccc(C(F)(F)F)cc1)[C@H](C)CO`, the cytotoxicity call is “inactive”. As for `COc1ccc(CN(C)C[C@H]2OCCCC[C@H](C)Oc3ccc(NC(=O)Nc4ccc(C(F)(F)F)cc4)cc3C(=O)N([C@H](C)CO)C[C@@H]2C)cc1`, the cytotoxicity call was “active”. Under `COc1ccc(S(=O)(=O)Nc2ccc3c(c2)CC(=O)N([C@@H](C)CO)C[C@@H](C)[C@@H](CN(C)Cc2ccc(Cl)c(Cl)c2)O3)cc1` stands “active”; under `C[C@@H]1CN([C@@H](C)CO)S(=O)(=O)c2ccc(-c3ccncc3)cc2O[C@H]1CN(C)Cc1ccc(Oc2ccccc2)cc1`, “active”.

Regarding `C[C@H](NC(=O)[C@H]1N[C@H]2c3ccc(-c4ccc(C(=O)N(C)C)cc4)c(=O)n3C[C@H]2[C@@H]1CO)c1ccccc1`, the cytotoxicity call was “inactive”. On to `C[C@@H]1CN([C@H](C)CO)C(=O)c2cccc(NC(=O)CCCCCC(=O)Nc3ccccc3N)c2O[C@@H]1CN(C)Cc1ccccc1`, for which the cytotoxicity call was “inactive”. Regarding `C[C@@H]1CN([C@H](C)CO)C(=O)c2cccc(NS(=O)(=O)c3ccc(F)cc3)c2O[C@@H]1CN(C)Cc1ccncc1`, the cytotoxicity call is “inactive”. As for `Nc1cc(=O)[nH]c(=O)n1Cc1ccccc1`, the cytotoxicity call is “inactive”. Consider `C[C@@H]1CCCCO[C@H](CN(C)C(=O)C2CCCCC2)[C@@H](C)CN([C@H](C)CO)C(=O)c2cc(NC(=O)Nc3ccc(C(F)(F)F)cc3)ccc2O1`, for which the cytotoxicity call was “inactive”. For `CN(C)CCCNC(=O)C[C@@H]1CC[C@@H]2[C@H](COc3ccc(NC(=O)c4ccc5c(c4)OCO5)cc3C(=O)N2C)O1`, the cytotoxicity call was “inactive”. Consider `CCCN1C[C@H](C)[C@H](OC)CN(C)C(=O)c2ccc(NS(=O)(=O)c3cn(C)cn3)cc2OC[C@@H]1C`, for which the cytotoxicity call was “inactive”.

With `COc1ccc(S(=O)(=O)Nc2ccc3c(c2)C(=O)N([C@H](C)CO)C[C@H](C)[C@H](CN(C)Cc2ccc4c(c2)OCO4)OCCCC[C@H](C)O3)cc1`, the cytotoxicity call is “active”. With `C[C@@H]1CCCCO[C@@H](CN(C)C(=O)c2ccccc2)[C@@H](C)CN([C@@H](C)CO)C(=O)c2cc(NC(=O)c3ccccc3)ccc2O1`, the cytotoxicity call is “inactive”.

Regarding `C[C@@H]1CN([C@@H](C)CO)C(=O)c2cc(NS(C)(=O)=O)ccc2O[C@@H]1CN(C)C(=O)Nc1ccc(C(F)(F)F)cc1`, the cytotoxicity call was “active”.

Take `C[C@@H]1CN([C@@H](C)CO)C(=O)c2cc(NC(=O)Nc3ccc(C(F)(F)F)cc3)ccc2O[C@@H](C)CCCCO[C@@H]1CN(C)CC1CCCCC1`: the cytotoxicity call is “active”. In the case of `C[C@H]1CN([C@@H](C)CO)C(=O)c2cc(NS(=O)(=O)c3ccc(F)cc3)ccc2O[C@@H]1CN(C)CC1CC1`, the cytotoxicity call is “inactive”. Consider `C[C@@H]1CN([C@H](C)CO)C(=O)c2cc(NC(=O)Nc3ccc(F)cc3)ccc2O[C@@H](C)CCCCO[C@H]1CN(C)S(=O)(=O)c1cccs1`, for which the cytotoxicity call was “inactive”.

`C[C@H](CO)N1C[C@H](C)[C@@H](CN(C)C(=O)C2CC2)OCc2cnnn2CCCC1=O`: the cytotoxicity call is “inactive”.

As to `O=C1c2c(O)ccc(O)c2C(=O)c2c(NCCNCCO)ccc(NCCNCCO)c21`, the cytotoxicity call is “active”. On to `O=c1[nH]c(=O)n([C@H]2C[C@H](O)[C@@H](CO)O2)cc1C(F)(F)F`, for which the cytotoxicity call is “active”. On to `COc1ccc2c3c([nH]c2c1)[C@@H](CO)N(C[C@]13CCN(CCc2ccccc2)CC1)C(=O)CN1CCOCC1`, for which the cytotoxicity call is “inactive”. On to `C[C@@H]1CCCCO[C@@H](CN(C)C(=O)Nc2ccc(C(F)(F)F)cc2)[C@H](C)CN([C@H](C)CO)C(=O)c2cc(NC(=O)Cc3ccccc3)ccc2O1`, for which the cytotoxicity call is “active”. `CO[C@@H]1CN(C)C(=O)c2ccc(NS(=O)(=O)c3ccccc3C)cc2OC[C@H](C)N(S(C)(=O)=O)C[C@H]1C`: the cytotoxicity call is “inactive”. Regarding `Cc1cc(C(=O)Nc2cccc3c2O[C@@H](CN(C)Cc2ccc(Oc4ccccc4)cc2)[C@@H](C)CN([C@@H](C)CO)C3=O)n(C)n1`, the cytotoxicity call is “inactive”. Under `C[C@H](CO)N1C[C@H](C)[C@@H](CN(C)Cc2ccccc2)OCCCC[C@H](C)Oc2ccc(NC(=O)NC3CCCCC3)cc2C1=O` stands “inactive”. With `CN(C)CC#Cc1ccc([C@@H]2[C@H]3CN(C(=O)CN(C)C)CCCCN3[C@H]2CO)cc1`, the cytotoxicity call is “inactive”. Turning to `CC1(C)CCC(CN2CCN(c3ccc(C(=O)NS(=O)(=O)c4ccc(NCC5CCOCC5)c([N+](=O)[O-])c4)c(Oc4cnc5[nH]ccc5c4)c3)CC2)=C(c2ccc(Cl)cc2)C1`, the cytotoxicity call is “inactive”. In the case of `COc1ccc(CN(C)C[C@H]2OCCCC[C@@H](C)Oc3ccc(NC(=O)NC4CCCCC4)cc3C(=O)N([C@@H](C)CO)C[C@H]2C)cc1` it was “inactive”; in that of `Cc1ccc(S(=O)(=O)N2C[C@H](O)COC[C@@H]3O[C@H](CC(=O)N4CCc5ccccc5C4)CC[C@H]32)cc1`, “inactive”; in that of `O=C(C[C@H]1C=C[C@H](NC(=O)C2CC2)[C@@H](CO)O1)NCCCN1CCOCC1`, “inactive”. Take `C[C@H]1CN([C@@H](C)CO)S(=O)(=O)c2ccc(C#Cc3ccc(F)cc3)cc2O[C@@H]1CN(C)S(=O)(=O)c1ccc(F)cc1`: the cytotoxicity call is “inactive”. With `C[C@@H]1CN([C@@H](C)CO)C(=O)Cc2cc(NC(=O)Nc3ccccc3)ccc2O[C@H]1CN(C)Cc1ccc(-c2ccccc2)cc1`, the cytotoxicity call was “active”. Turning to `Cc1ccc(S(=O)(=O)Nc2ccc3c(c2)C(=O)N([C@H](C)CO)C[C@H](C)[C@H](CN(C)Cc2ccc(Cl)c(Cl)c2)OCCCC[C@H](C)O3)cc1`, the cytotoxicity call is “inactive”. As for `CCC(=O)OCC(=O)C1(OC(=O)CC)C(C)CC2C3CCC4=CC(=O)C=CC4(C)C3(Cl)C(O)CC21C` (stereo not drawn), the cytotoxicity call is “inactive”. Consider `COc1ccc(C#Cc2ccc3c(c2)O[C@H](CN(C)C(C)=O)[C@@H](C)CN([C@@H](C)CO)S3(=O)=O)cc1`, for which the cytotoxicity call is “inactive”. Turning to `C[C@H](CO)N1C[C@H](C)[C@H](CN(C)Cc2ccc(Oc3ccccc3)cc2)Oc2ccc(NC(=O)Cc3ccccc3)cc2C1=O`, the cytotoxicity call is “inactive”. Turning to `C[C@@H]1CCCCO[C@H](CN(C)C(=O)Nc2cccc3ccccc23)[C@@H](C)CN([C@H](C)CO)C(=O)c2cc(NS(=O)(=O)c3ccc(F)cc3)ccc2O1`, the cytotoxicity call was “active”. On to `C[C@@H](O)[C@H](N)C(=O)O`, for which the cytotoxicity call was “active”. As for `C[C@@H]1CN([C@@H](C)CO)S(=O)(=O)c2ccc(-c3cncnc3)cc2O[C@H]1CN(C)C(=O)Cc1ccccc1`, the cytotoxicity call was “inactive”. Take `COc1cccc(CN(C)C[C@@H]2OCc3ccccc3-c3c(n(C)c4ccccc34)C(=O)N([C@@H](C)CO)C[C@H]2C)c1`: the cytotoxicity call was “inactive”. In the case of `COc1ccc(NC(=O)N(C)C[C@@H]2Oc3c(NC(=O)c4cc(C)nn4C)cccc3C(=O)N([C@@H](C)CO)C[C@@H]2C)cc1` it was “inactive”. In the case of `C[C@@H]1CN([C@H](C)CO)C(=O)c2cccc(NC(=O)Nc3cccc4ccccc34)c2O[C@H]1CN(C)C(=O)Nc1ccc2c(c1)OCO2`, the cytotoxicity call is “inactive”.

As for `Cn1c(=O)[nH]c(=O)c2c1ncn2CCNCc1ccco1`, the cytotoxicity call was “inactive”. As for `C[C@H]1CN([C@@H](C)CO)C(=O)Cc2cc(NC(=O)CCCCCC(=O)Nc3ccccc3N)ccc2O[C@@H]1CN(C)C(=O)Nc1cccc2ccccc12`, the cytotoxicity call was “inactive”. In the case of `CC(C)(C)[S@@](=O)N1Cc2cc(C(=O)NCc3ccc4c(c3)OCO4)nc(-c3cccc(-c4cccnc4)c3)c2[C@H]1CCO` it was “inactive”. As to `C[C@@H]1CN([C@H](C)CO)C(=O)Cc2cc(NC(=O)Nc3ccc(C(F)(F)F)cc3)ccc2O[C@H]1CN(C)Cc1ccc(Oc2ccccc2)cc1`, the cytotoxicity call was “inactive”. In the case of `Cc1noc(C)c1NC(=O)Nc1ccc2c(c1)C(=O)N([C@H](C)CO)C[C@H](C)[C@H](CN(C)Cc1ccc(-c3ccccc3)cc1)O2` it was “inactive”. As for `C[C@@H]1CN([C@@H](C)CO)C(=O)c2cc(C#CC3CC3)cnc2O[C@@H]1CN(C)S(=O)(=O)c1cccc(F)c1`, the cytotoxicity call was “inactive”. As for `C[C@H]1CN([C@@H](C)CO)C(=O)c2cccc(NC(=O)c3cnccn3)c2O[C@H]1CN(C)C(=O)Nc1ccc2c(c1)OCO2`, the cytotoxicity call was “inactive”. Consider `COCN(C#N)c1nc(N(C)C)nc(N(C)C)n1`, for which the cytotoxicity call was “inactive”.

For `Cc1noc(C)c1NC(=O)N(C)C[C@@H]1Oc2ccc(NS(=O)(=O)c3ccccc3)cc2CC(=O)N([C@H](C)CO)C[C@@H]1C`, the cytotoxicity call was “inactive”. Under `COc1ccc(S(=O)(=O)Nc2ccc3c(c2)C(=O)N([C@@H](C)CO)C[C@@H](C)[C@@H](CN(C)C(=O)Nc2cccc4ccccc24)OCCCC[C@H](C)O3)cc1` stands “inactive”; under `C[C@H]1CN([C@@H](C)CO)C(=O)c2cccc(NS(=O)(=O)c3ccccc3)c2O[C@H]1CN(C)Cc1ccc(Cl)c(Cl)c1`, “inactive”.
